Inconclusive results are not listed. Calls come from the whole dose curve; as a rule, active = well fitted inhibition curve with a large enough effect; inconclusive = small, poorly fitted or top-dose-only effect; inactive = no such curve, though single readings can be large or run the other way.
molecular target: Luciferin 4-monooxygenase (Photinus pyralis) (UniProt P08659); test: Confirmatory firefly luciferase (FLuc) qHTS assay for identification of artifact compounds; conditions: purified FLuc enzyme, luminescence, 5 min; series mostly up to 38.9 µM; activity change, negative = inhibition: at the top concentration
Source text: PI: Alexander Tropsha Ph.D. UNC Eshelman School of Pharmacy University of North Carolina, Chapel Hill, North Carolina Hits from high-throughput screening (HTS) of chemical libraries are often false positives due to their interference with the assay detection technology. In response to this problem, we generated the largest publicly available library of chemical liabilities and developed a free webtool to predict HTS artifacts, both of which are described herein. More specifically, we generated, curated, and integrated HTS datasets for thiol reactivity, redox activity, and luciferase (firefly and nano) activity. Using these curated datasets, we developed and validated several Quantitative Structure-Interference Relationship (QSIR) models to predict nuisance behavior. […] These models were employed for virtual profiling of the National Center for Advancing Translational Science's (NCATS) in-house library, and 256 compounds for each assay were selected for the experimental validation of nuisance behavior. The BA for these external predictions ranged from 58 to 78% for compounds within the applicability domains of the models. […] The models developed in this study, along with aggregation models previously developed by our group (SCAM Detective) were implemented in "Liability Predictor," an online tool which may be used as part of chemical library design or for triaging HTS hits. Both the models and the curated datasets are publicly available at https://liability.mml.unc.edu/.
PROTOCOL TABLE SEQUENCE No. (e.g., 1, 2, 3, etc.); […] (e.g., Cells, Incubation, Reagent, etc.); VALUE; DESCRIPTION. 1; Reagent; 3 uL; Luciferase substrate mixture. 2; Compounds and control; 16 nL; Kalypsis pin tool (Wako USA) equipped with a 1536-well pin head. 3; Incubation; 15 min. 4; Reagent; 1 uL; Luciferase enzyme. 5; Incubation; 5 min. 6; Detection; Luminescence, ViewLux microplate reader. NOTES (numbers refer to Sequence numbers above) 1. 3 uL of luciferase substrate mixture containing D-luciferin and ATP (final concentrations of 10 uM and 10 uM, respectively) in assay buffer (10 mM Mg-acetate, 0.01% Tween-20, 0.05% bovine serum albumin, 50 mM Tris acetate, pH 7.6) was dispensed into all wells of a 1536-well assay plate (solid-bottom white plate; Greiner Bio One, Monroe, NC). 2. A Wako Pin-tool (Wako Automation, Richmond, VA) was used to transfer 16 nL of compounds (consisting of 7-plates in qHTS format, final concentration range 18.3 nM to 114 uM) or control PTC124 (final concentration range 1.22 nM to 40 uM). 3. 15 min. incubation at room temperature protected from light. 4. 1 uL of luciferase enzyme (final concentration 10 nM, Photinus pyralis luciferase) or buffer was dispensed for a final assay volume of 4 uL. 5. Plates were centrifuged (121xg, 15 seconds) and incubated for 5 minutes. 6. Samples were read for luminescence on a ViewLux CCD imager (PerkinElmer). Data were normalized to no-enzyme (0% activity) and no-inhibitor (DMSO; 100%) controls and the resulting percent inhibition data were fitted to a 4-parameter Hill equation using NCATS in-house software.

Activity change, negative = inhibition, inactive:
O=S(=O)(Nc1cccc2cccnc12)c1ccccc1 13.1%
O=C(Nc1ccc(F)cc1F)c1ccc(-n2cnnc2)cc1 -4.99%
O=C(C1CCC(CNS(=O)(=O)c2cccc3cccnc23)CC1)N1CCCCC1 (stereo not given) -3.34%
CC(C)(C)OC(=O)N1CCN(c2ccc(NCc3ccc(-c4ccc(C#N)cc4)nc3)cc2)CC1 -2.91%
O=C1Nc2ccccc2/C1=C\c1ccc(O)cc1 0.923%
Cc1cn(C)c(CC(=O)N2CCN(c3ccccc3F)CC2)c1C(=O)O 3.91%
CNc1oc(-c2ccc3cnccc3c2)nc1C#N -4.28%
COc1ccc(N2CC(NC(=O)COc3ccccc3)CC2=O)cc1OC (stereo not given) -4.62%
O=C(/C=C/c1ccc(O)c(O)c1)c1ccc(O[C@@H]2O[C@H](CO)[C@@H](O)[C@H](O)[C@H]2O)c(O)c1O -6.71%
O=C(NCc1ccccc1)c1cnc2sc(N3CCCC3)nn2c1=O 5.84%
CNCc1nc(-c2ccc[nH]2)c2cc(Cl)ccc2n1 -3.62%
CC1CCCCN1S(=O)(=O)c1cc2c3c(c1)CC(=O)N3CCC2 (stereo not given) 2.48%
CCOC(=O)c1c(S(=O)(=O)N2CCCC(C(=O)Nc3cccc(C)n3)C2)c(C)n(C)c1C (stereo not given) 8.05%
CCc1ccc(S(=O)(=O)c2nnn3c2nc(N2CCOCC2)c2sccc23)cc1 0.839%
O=C1CCc2cc([S+](=O)([O-])NC3CCOCC3)ccc2N1 -0.811%
COc1ccc(C2Nc3ccccc3C(=O)N2CCCN(C)C)cc1COc1ccc(NC(C)=O)cc1 (stereo not given) 2.59%
Cc1cc(-c2ccccc2)n2nc(-c3ccc(Cl)cc3)cc2n1 -0.184%
O=C(O)C1CC2CCCCC2N1C(=O)c1ccc(Cl)cc1 (stereo not given) 4.1%
CCCCCCCCCCCCCCCC(=O)N[C@@H](COP(=O)(O)O)C(=O)O 3.09%
CCc1ccc(NC(=O)CN2C(=O)C3(SCC(=O)N3c3ccc(F)c(F)c3)c3ccccc32)cc1 (stereo not given) 6.32%
C[C@H](CCC(=O)NCCS(=O)(=O)O)C1CC[C@H]2C3CC[C@@H]4C[C@H](O)CC[C@]4(C)C3C[C@H](O)[C@]12C (stereo not given in full) -6%
CCN(C(=O)Cn1nc(Cc2cccnc2)c2ccccc2c1=O)c1cc(C)ccc1C 3.67%
CCCn1c(-c2cccc(Br)c2)nc2ccccc21 -3.37%
CCCOc1ccc(C(=O)Nc2ccc3oc(-c4ccncc4)nc3c2)cc1 111%
CC(C)=CCC/C(C)=C/C=O -2.39% [at 78.4 µM]
COc1ccc(C2Nc3ccccc3C(=O)N2Cc2ccccc2)cc1Oc1ccc(NC(C)=O)cc1 (stereo not given) 4.88%
CCCCN(CCCC)C(=O)c1cc2c(=O)n3ccccc3nc2s1 2.17%
C=C[C@](C)(O)CCC1C(=C)CC(O)C2C(C)(C)CCCC12C (stereo not given in full) 0.164%
CC(C)(C)OC(=O)N1CCC[C@H]1C(=O)N1CCC(C(=O)N[C@H](Cc2ccccc2)C(=O)NCc2ccc(F)cc2)CC1 0.258% [at 78.4 µM]
O=c1cc(-c2ccc(O)cc2)oc2cc(O[C@H]3OC(CO)C(O)C(O)C3O)cc(O)c12 (stereo not given in full) 8.38%
Cc1cc(C)n2ncc(C(=O)Nc3ccc(-c4cn[nH]c4)cc3)c2n1 1.98%
O=C(COc1ccccc1C(=O)Nc1ccccc1)Nc1cccc([N+](=O)[O-])c1 4.06%
CC1CCN(c2nc3ccccc3nc2SCC(=O)Nc2ccccc2C(C)C)CC1 2.07%
Cc1ccc(NC(=O)c2sc3ncn(Cc4cccc(F)c4)c(=O)c3c2C)c(Br)c1 0.195%
Cc1cccc(C(=O)Nc2ccc(-c3nc4ncccc4o3)cc2C)c1 -3.06%
Cc1cccc(NC(=O)COC(=O)CCCC2=NS(=O)(=O)c3ccccc3N2)c1 -1.99%
COc1ccc(-c2cc(C(=O)Nc3cc(C(F)(F)F)ccc3Cl)no2)cc1 9.92%
C[C@@H]1OC(OC2C(OC3CC[C@@]4(C)C5CC=C6C7CC(C)(C)CC[C@@]7(C(=O)O)CCC6(C)C5(C)CCC4[C@]3(C)CO)OCC(O)C2O)C(O)C(O)C1O (stereo not given in full) -2.24%
CCOC(=O)c1c(S(=O)(=O)NCC(=O)N2CCN(c3cc(C)ccc3C)CC2)c(C)n(C)c1C 3.41%
Nc1ncnc2c1ncn2[C@@H]1O[C@H](COP(=O)(O)OP(=O)(O)OC[C@H]2OC(O)[C@H](O)[C@@H]2O)[C@@H](O)[C@H]1O (stereo not given in full) 135%

From PubChem BioAssay AID1845227 (National Center for Advancing Translational Sciences (NCATS), 2023)
